Laboratory results as given in PubChem BioAssay AID651812 (National Center for Advancing Translational Sciences (NCATS), 2012).
The campaign covered roughly 2,100 compounds. About 650 (31%) were called active. Inconclusive results (about 16%) are left out. The list shows a part of the results. A number with no mark means an inactive call. Calls follow the shape of the dose curve; as a rule, active = well fitted inhibition curve with a large enough effect; inconclusive = small, poorly fitted or top-dose-only effect; inactive = flat fitted curve, though single readings scatter.

Assay: qHTS for inhibitors of Vif-A3G interactions: Cherry picks; also: nearly all actives have a fitted effect of over 80% in size; as to activity, negative = fluorescence increase: % of control where 0% means no effect
Settings: HeLa A3G-eYFP + Vif (tagged APOBEC3G with the HIV-1 protein that degrades it), 24 h; Potency: eYFP fluorescence increase; series mostly up to 36.9 µM; activity, negative = fluorescence increase: at the top concentration
Outline: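 HeLa cells stably expressing A3G-eYFP and Vif, cultured overnight then exposed to compounds at several concentrations for 24 hours at 37 C, 5% CO2; cellular yellow fluorescence (488 nm ex, 500-530 nm em) imaged on Acumen, MG132 positive control.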
Potency is read from the fitted curve at half-maximal effect.

| Structure (SMILES) | activity, negative = fluorescence increase | Potency |
| --- | --- | --- |
| N#CC1CC(c2ccccc2)Nc2cc(Cl)ccc2N1 (configuration not stated) | 1.23% | – |
| CCOC(=S)SCC(=O)N1CCc2cc(OC)ccc2C1C1C(=O)CCCC1=O (configuration not stated) | -8.79% | – |
| Cc1cccc(-n2c(N)c(-c3nc4ccccc4n3C)c3nc4ccccc4nc32)c1 | -4.05% [at 46.1 µM] | – |
| CC(C)N1CCc2c(sc(NC(=O)c3ccc(S(=O)(=O)N4CCOCC4)cc3)c2C#N)C1 | – | 20.6 µM (active) |
| CCN(Cc1ccccc1)c1ccc(/C=C/c2nccc3ccccc23)cc1 | – | 20.6 µM (active) |
| COc1ccc(-c2nnc(SCC(=O)NCc3ccccc3)nc2-c2ccc(OC)c(OC)c2)cc1OC | -10.7% [at 46.1 µM] | – |
| CN(C)c1ccc(C2C=C(c3ccc(Cl)cc3OC(F)F)Nc3ncnn32)cc1 (configuration not stated) | -23.3% | – |
| N#CC(C(=S)Nc1ccccc1)c1nc2ccccc2[nH]1 (configuration not stated) | -46.8% [at 46.1 µM] | – |
| CCN1CCc2c(sc(-n3cccc3)c2C(C)NC(=O)Nc2ccc(C(=O)OC)cc2)C1 (configuration not stated) | 10.3% [at 46.1 µM] | – |
| Fc1ccc(-c2cnn3c(-c4cccs4)ccnc23)cc1 | – | 12.5 µM (active) |
| C=CCSc1nc2ccccc2n1C(=O)/C=C/c1cc(OC)c(OC)c(OC)c1 | 2.28% | – |
| Cc1ccc(CNC(=O)c2cccc3c2C(=O)c2ccc(N4CCCCC4)cc2S3(=O)=O)cc1 | – | 20.6 µM (active) |
| O=C1c2cccc3c([N+](=O)[O-])ccc(c23)C(=O)N1c1ccccn1 | – | 5.8 µM (active) |
| CCC1=Nc2cc(C(=O)NCc3cccnc3)ccc2Sc2ccc(C)cc21 | -8.44% | – |
| CCN(CC)c1ccc(/C=N/NC(=O)c2ccco2)c(O)c1 | -14.9% | – |
| O=C(Nc1nc(-c2ccccn2)cs1)C1CCCC1 | 2.08% [at 46.1 µM] | – |
| COc1ccc(OC)c(NS(=O)(=O)c2ccc(Cl)s2)c1 | -0.929% | – |
| Cc1c(NC(=O)c2csc3c2CCCC3)c(=O)n(-c2ccccc2)n1C | -0.126% [at 46.1 µM] | – |
| CCn1cc(/C=C/c2cc[n+](C)cc2)c2ccccc21 | – | 1.77 µM (active) |
| CC(=O)N/N=C/c1cc(C(C)(C)C)cc(/C=N/NC(C)=O)c1O | – | 23.1 µM (active) |
| O=C1/C(=C\c2cc([N+](=O)[O-])ccc2O)SC(=S)N1Cc1ccc(Cl)cc1 | – | 18.4 µM (active) |
| COc1ccc(NC(=O)CSc2nc3c(oc4ccccc43)c(=O)n2Cc2ccco2)cc1Cl | – | 14.6 µM (active) |
| Cc1ccc2c(c1)Oc1ccc(NC(=O)CCl)cc1C(=O)N2 | 1.67% | – |

| Structure (SMILES) | activity, negative = fluorescence increase | Potency |
| --- | --- | --- |
| Cc1ccc2nc(/C(C#N)=C/c3ccc(-c4ccccc4C(=O)O)o3)[nH]c2c1 | – | 3.26 µM (active) |
| COc1cccc(CNCCSc2nnnn2C)c1OCc1ccc(F)cc1 | 2.21% [at 46.1 µM] | – |
| COC(=O)c1sc(N)c(C(=O)OC)c1COC(=O)c1c(C)noc1C | -2.04% | – |
| CCOC(=O)Cn1c(=O)c(-c2cc(Br)ccc2N)nc2ccccc21 | – | 11.6 µM (active) |
| COc1ccc(C(=O)C[n+]2cc(Br)cc3ccccc32)cc1 | – | 20.6 µM (active) |
| O=C(N/N=C/c1ccc([N+](=O)[O-])o1)c1cc(-c2ccc(-c3ccccc3)cc2)nc2ccccc12 | -17.5% | – |
| C(=C\c1c[nH]c2ccccc12)/c1ccc2ccccc2n1 | – | 18.4 µM (active) |
| COc1cccc(-c2cnc3c(NC=O)cc(-c4cc(OC)c(OC)c(OC)c4)cn23)c1 | -0.111% | – |
| CN(C)c1ccc(/C=C/c2ccnc3ccccc23)c(N)c1 | – | 18.4 µM (active) |
| N#CC1=C2SCC(O)(c3ccccc3)N2C(=O)CC1c1ccccc1 (configuration not stated) | -17.3% | – |
| COc1cc2ccccc2cc1C(=O)N/N=C/c1cccs1 | -8.47% | – |
| COc1ccc(NC(=O)c2c(C)noc2-c2snnc2C)cc1 | -5.1% | – |
| CN1C(=O)C(O)(C2COC(C)(C)CC2=O)c2cc(Br)ccc21 (configuration not stated) | -6.11% | – |
| COc1ccc(/C=N\NC(=O)c2cc3c(ccc4ccccc43)o2)cc1O | -0.0912% | – |
| COc1cc(C(=O)Nc2ccc3c(c2)ncn3C)cc(OC)c1OC | -5.75% | – |
| CCc1c(C)nc(SCC(=O)c2cccs2)c(C#N)c1C | -25.4% | – |
| COc1ccc(NC(=O)C2(C)Cc3c(-c4cccc(NC(C)=O)c4)ccnc3O2)cn1 (configuration not stated) | -5.51% | – |
| O=C1CN(C(=O)c2cc(Br)c(Br)s2)c2ccccc2N1 | -12.4% | – |
| COC(=O)c1cccc(NS(=O)(=O)c2ccc(OC)cc2)c1C | -1.35% | – |
| CN(C)c1ccc(/C=C2\Cc3ccccc3C2=O)cc1 | – | 3.26 µM (active) |
| Nc1c(C(=O)C2CC2)sc2nc(-c3cccs3)cc(C(F)(F)F)c12 | – | 2.31 µM (active) |
| O=C(NCc1ccco1)c1cccc2c1C(=O)c1ccc(N3CCC(Cc4ccccc4)CC3)cc1S2(=O)=O | – | 18.4 µM (active) |
| CC(NC(=O)c1ccc(Nc2nc3ccccc3n3nnnc23)cc1)c1ccccc1 (configuration not stated) | – | 18.4 µM (active) |

| Structure (SMILES) | activity, negative = fluorescence increase | Potency |
| --- | --- | --- |
| COc1nc(-c2ccccc2)cc(-c2ccc3c(c2)OCO3)c1C#N | -8.86% | – |
| Cc1cc2nc(SCCOC(=O)Nc3cccc(Cl)c3)nc(C)c2cc1C | 4.01% [at 46.1 µM] | – |
| Cc1cccc2[nH]cc(/C=C3/C=Nc4ccccc43)c12 | – | 18.4 µM (active) |
| COc1ccccc1CCC(=O)Nc1ccc2c(c1)c(=O)n(C)n2-c1cccs1 | -14.5% | – |
| FC(F)(F)c1ccccc1NC(=S)NN=C1CCCCCC1 | -18% [at 46.1 µM] | – |
| CCN1C(=O)/C(=C/C=C2\N(CC)c3cc(S(=O)(=O)N(C)C)ccc3N2c2ccccc2)SC1=S | – | 4.44 µM (active) |
| CCCN1C=CC(=CC=C(C#N)C#N)C=C1 | – | 15.8 µM (active) |
| CCOC(=O)N1CCC(Nc2nc3ccccc3nc2NS(=O)(=O)c2ccc(Cl)cc2)CC1 | 0.827% [at 46.1 µM] | – |
| C[C@H]1CN([C@@H](C)CO)C(=O)Cc2cc(NC(=O)CCC(F)(F)F)ccc2O[C@H]1CN(C)S(=O)(=O)c1ccc(F)cc1 | -5.1% | – |
| CCOc1cc(C)nc(NCc2ccccc2)n1 | -13.7% | – |
| N#C/C(=C/c1ccc(N2CCOCC2)o1)C(=O)NC1CCCCC1 | – | 18.4 µM (active) |
| O=C(N/N=C/c1ccc([N+](=O)[O-])o1)c1cn2ccc3ccccc3c2n1 | -24.5% | – |
| O=C(Cc1cc2ccccc2o1)NCc1ccc(F)cc1 | -2.9% | – |
| C[C@@H]1O[C@@H](O[C@@H]2C(=O)c3c(O)cc(O)cc3O[C@H]2c2ccc(O)c(O)c2)[C@H](O)[C@H](O)[C@H]1O | -4.71% | – |
| COc1ccc(C(=O)c2sc3nc(-c4ccc(C)cc4)cc(C(F)(F)F)c3c2N)cc1 | – | 2.06 µM (active) |
| CCN(c1ccc(NC(=O)CCc2nc3sc4c(c3c(=O)[nH]2)CCCC4)cc1)C(C)C | -3.33% [at 46.1 µM] | – |
| COc1ccc2[nH]cc(/C=C/c3cc[n+](C)cc3)c2c1 | – | 13 µM (active) |
| COc1cccc(/C=N/NC(=O)c2cc3c(OC)c(OC)ccc3[nH]2)c1OC | -7.13% | – |
| COc1ccccc1-c1c(C#N)c(N)nc2c1CCc1ccccc1-2 | 0.0212% | – |
| COC(=O)c1sc(NC(=O)c2ccc([N+](=O)[O-])o2)c(C#N)c1C | -13.6% | – |
| COc1cc(C2c3cc4c(cc3C(OC3OC5COC(c6cccs6)OC5C(O)C3O)C3COC(=O)C23)OCO4)cc(OC)c1O (configuration not stated) | -29.5% | – |
